Among all 16,000 compounds or so, about 5,100 (32%) were called active. Roughly 25% stayed inconclusive and do not appear here. Calls come from the whole dose curve; as a rule, active = well fitted curve in the direction sought with a large enough effect; inconclusive = small, poorly fitted or top-dose-only effect, or effect the other way; inactive = no such curve, though single readings can be large or run the other way. The list shows a part of the results.

The term AC50 denotes the concentration at which the activity in the assay is half-maximal.
% is set by controls: 0 for no effect and ±100 for the full control effect.

Sequence of Cytochrome P450 3A4 (Homo sapiens) (P08684 whole entry, looked up): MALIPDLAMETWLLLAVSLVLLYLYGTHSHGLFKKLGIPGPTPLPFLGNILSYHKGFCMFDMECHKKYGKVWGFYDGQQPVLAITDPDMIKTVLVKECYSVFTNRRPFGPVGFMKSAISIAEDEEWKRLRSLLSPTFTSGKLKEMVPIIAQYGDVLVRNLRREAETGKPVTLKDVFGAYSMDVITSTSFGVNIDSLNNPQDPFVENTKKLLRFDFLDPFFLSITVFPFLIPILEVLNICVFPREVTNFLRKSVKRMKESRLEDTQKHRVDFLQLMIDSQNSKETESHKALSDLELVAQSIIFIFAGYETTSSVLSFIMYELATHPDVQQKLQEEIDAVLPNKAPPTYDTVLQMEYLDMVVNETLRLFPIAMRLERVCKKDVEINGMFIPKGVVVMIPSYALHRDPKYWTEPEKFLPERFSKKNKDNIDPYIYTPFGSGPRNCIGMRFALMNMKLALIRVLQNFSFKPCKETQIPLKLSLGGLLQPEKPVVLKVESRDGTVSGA

The assay addresses Cytochrome P450 3A4 (Homo sapiens) (UniProt P08684). Briefly: Cytochrome panel assay with activity outcomes. The following applies: recombinant CYP, pro-luciferin dealkylation, luminescence, p450-cyp3a4; series mostly up to 57.1 µM; activity, negative = inhibition: at the top concentration.
As to `COc1ncc2nc(CCc3ccccc3)c(=O)n(C)c2n1`, the “activity, negative = inhibition” value is 0.537% (inactive).

On to `CC(C)Nc1nc(Oc2ccc(Cl)cc2)cc(C(F)(F)F)n1`, for which the “activity, negative = inhibition” value is -8% (inactive).

As for `Cn1cc(C(=O)N/N=C/C(Br)=C\c2ccccc2)ccc1=O`, the “activity, negative = inhibition” value was -21.8% (inactive).

Consider `O=C(O)c1ccccc1C(=O)NNc1ccc(F)cc1`, for which the AC50 is 11.2 µM (active).

Take `Cc1ccc2c(c1)nnn2C1CCN(S(=O)(=O)c2ccc(C(=O)N3C(C)CCCC3C)cc2)CC1` (configuration not stated): the AC50 is 1.41 µM (active).

On to `COC(=O)c1cc(=O)n(C2CC2)c(=NC2CC2)s1`, for which the “activity, negative = inhibition” value was -12.9% (inactive).

Consider `CCOc1ccc(NC(=O)c2nnn(CC(=O)Nc3ccccc3OC)c2N)cc1`, for which the “activity, negative = inhibition” value was 10.2% (inactive).

In the case of `O=C(c1cc2sccc2n1Cc1ccccc1)N1CCN(c2nc3ccccc3s2)CC1`, the AC50 was 0.631 µM (active).

Consider `O=C(c1ccncc1)N1CCC2(CCCN(Cc3ccncc3)C2)CC1`, for which the AC50 was 5.01 µM (active).

In the case of `CC(C)c1cccc2c([Si](C)(C)C)c3c(nc12)-c1cccc(=O)n1C3`, the AC50 was 25.1 µM (active).

On to `CC(C)CC(c1nnnn1C(C)C)N1CCN(c2ccccc2)CC1` (configuration not stated), for which the AC50 was 3.98 µM (active).

`CCCCSc1nnc(-c2cc3c(C(F)(F)F)nn(C)c3s2)n1C`: the “activity, negative = inhibition” value was -20.2% (inactive).

For `COCC(C)NCc1cccc([N+](=O)[O-])c1` (configuration not stated), the “activity, negative = inhibition” value is -12% (inactive).

For the compound `Cc1ccc(CN2CC34C=CC(O3)C(C(=O)NCc3ccco3)C4C2=O)cc1` (configuration not stated), the AC50 is 8.91 µM (active).

As for `COC(=O)c1cc(OC)c(OC)cc1NC(=O)CSc1ccc(C)cc1`, the AC50 is 1.58 µM (active).

Turning to `CC[C@@H](CS(=O)(=O)O)[N+](=O)[O-]`, the activity, negative = inhibition is -18% [at 11.4 µM] (inactive).

For `Brc1ccc(/C=C/C=N/Nc2nc3ccccc3s2)cc1`, the “activity, negative = inhibition” value was 6.56% (inactive).

Take `Cc1ccccc1Oc1ncnc2sccc12`: the “activity, negative = inhibition” value is -7.77% (inactive).

For `CCSc1nnc(NC(=O)Cc2ccccc2OC)s1`, the “activity, negative = inhibition” value was -9.72% (inactive).

With `COc1cccc(-c2nc(NCc3cnc(C)cn3)c3ccccc3n2)c1`, the AC50 is 2.51 µM (active).

Consider `CC(C)(C)C1CCc2c(C(=O)N/N=C/c3cccs3)csc2C1` (configuration not stated), for which the activity, negative = inhibition is 5.34% [at 2.29 µM] (inactive).

Consider `Cc1cc2nc(SCCOC(=O)Nc3ccc(Cl)cc3)nc(C)c2cc1C`, for which the “activity, negative = inhibition” value is 23.5% (inactive).

As for `CN(C)CCNC(=O)C(C(=O)c1ccc(F)cc1)n1ccccc1=O` (configuration not stated), the “activity, negative = inhibition” value is 3.86% (inactive).

For the compound `COc1ccccc1CNc1nc(-c2c(C)noc2C)nc2ccccc12`, the half-maximal activity concentration (AC50) was 10 µM (active).

As for `O=C(N1CCOCC1)N1CCN(c2ccccc2)CC1`, the activity, negative = inhibition was -14.3% [at 11.4 µM] (inactive).

Turning to `CC1=C(C(=O)NCCN2CCN(C)CC2)C2(CCC(C)CC2)OC1=O` (configuration not stated), the “activity, negative = inhibition” value is -24.5% (inactive).

On to `O=S(=O)(NCc1cn2ccsc2n1)c1ccc(Oc2ccccc2)cc1`, for which the AC50 was 11.2 µM (active).

On to `COc1ccccc1-c1cc(N(C)Cc2ccco2)ncn1`, for which the “activity, negative = inhibition” value is -15.2% (inactive).

With `Nc1nonc1-c1noc(CCCN2C(=O)c3ccccc3C2=O)n1`, the AC50 is 7.94 µM (active).

Turning to `Cc1ccc2nc(NC(=O)CSc3nc4c(c(=O)n3C)SC(C)C4)sc2c1` (configuration not stated), the “activity, negative = inhibition” value was 16.7% (inactive).

In the case of `c1ccc(C(c2ccccc2)N2CCCC3(CCNCC3)C2)cc1`, the concentration at half-maximal activity (AC50) was 1.26 µM (active).

On to `CCOC(=O)N1CCC(NC(=O)CSCc2cnn(-c3ccccc3)c2-n2cccc2)CC1`, for which the AC50 is 12.6 µM (active).

On to `CC(CO)Nc1nc(SCc2ccccc2)nc2sc3c(c12)CCC3` (configuration not stated), for which the AC50 is 14.1 µM (active).

Take `CCC(=O)NC(=S)Nc1ccc(S(=O)(=O)NC(C)=O)cc1`: the activity, negative = inhibition was 18.1% [at 2.29 µM] (inactive).

As to `CCNc1ncc2nc(-c3cc(F)cc(F)c3)c(=O)n(-c3ccc(OC)cc3)c2n1`, the AC50 was 10 µM (active).

Turning to `CC1=C(C(N)=O)C(c2ccccc2)n2nc(-c3ccncc3)nc2N1` (configuration not stated), the AC50 is 11.2 µM (active).

Regarding `Cn1c(=O)c2[nH]c(C3CCCC3)nc2n(C)c1=O`, the “activity, negative = inhibition” value is -5.26% (inactive).

In the case of `COc1ccccc1CNc1ccnc(-c2ccccc2C(F)(F)F)n1`, the AC50 is 12.6 µM (active).

With `CC1=CC(=C2C(=O)c3ccccc3C2=O)C=C(C)N1Cc1ccco1`, the AC50 is 14.1 µM (active).

In the case of `COCCn1c(=O)c(-c2cccc(C#N)c2)nc2cnc(N(C)C)nc21`, the “activity, negative = inhibition” value was -19.3% (inactive).

Turning to `CCNc1ncc2nc(C)c(=O)n(Cc3cccs3)c2n1`, the AC50 is 15.8 µM (active).

As to `Cc1cc(NC(=O)C2CCCCC2)nc2c1c(=O)oc1ccccc12`, the activity, negative = inhibition is -4.81% [at 2.29 µM] (inactive).

Turning to `COc1ccccc1-c1ccc2ncnc(NCc3cccnc3)c2c1`, the AC50 is 0.631 µM (active).

In the case of `CCn1c(-c2ccccc2Cl)nn(CC(=O)Nc2ccc(OC)cc2)c1=S`, the AC50 was 5.01 µM (active).

As for `CSc1nc(Oc2ccc(F)cc2)c2ccccc2n1`, the “activity, negative = inhibition” value is 1.87% (inactive).

As to `CC1=NNC(=S)NCCCN2CCN(CCCNC(=S)NN=C(C)C=NNC(=S)NCCCN3CCN(CCCNC(=S)NN=C1)CC3)CC2`, the activity, negative = inhibition is -1.88% [at 11.4 µM] (inactive).

Consider `COC(=O)N/N=C\C=C\c1ccc2c(c1)OCO2`, for which the “activity, negative = inhibition” value was -14.3% (inactive).

Turning to `Cc1noc(C)c1-c1nccc(Nc2ccc(F)cc2)n1`, the AC50 is 12.6 µM (active).

With `CCCCCC(=O)N1CC2(CC(c3cccc(NC(=O)c4ccccc4)c3)=NO2)C[C@@H]1C(N)=O` (some centres not stated), the AC50 was 15.8 µM (active).

Consider `c1ccc2c(N3CCNCC3)nc(-c3ccc4c(c3)OCO4)nc2c1`, for which the AC50 was 7.94 µM (active).

Consider `COc1ccccc1CNc1cc(-c2ccc(C(=O)N(C)C)cc2)ncn1`, for which the AC50 was 25.1 µM (active).

In the case of `O=C(CCCN1C(=O)C2C3C=CC(C3)C2C1=O)N1CCN(c2ccccc2)CC1` (configuration not stated), the AC50 is 0.794 µM (active).

Consider `Cc1cc(C=O)c(C)n1-c1ccc(NC2CCCC2)c([N+](=O)[O-])c1`, for which the AC50 was 4.47 µM (active).

Consider `COc1cc(O)c2c(O)c3c(c4c2c1[C@@]1(C4)C(C)=CCCC1(C)C)[C@H](O)[C@@]1(O)CC(=O)C(C(N)=O)=C(O)[C@]1(O)C3=O`, for which the activity, negative = inhibition is -13.9% [at 11.4 µM] (inactive).

Take `COc1cnc(-c2ccccn2)nc1Sc1c(Cl)cccc1Cl`: the “activity, negative = inhibition” value was -4.39% (inactive).

For the compound `CCOc1ccc(C(Nc2ccc(C)cc2)P2(=O)OCC(C)(C)CO2)cc1` (configuration not stated), the AC50 is 3.98 µM (active).

For the compound `NNC(=O)CCc1ccc2ccc3ccccc3c2c1`, the AC50 is 0.398 µM (active).

With `O=S(=O)(O)c1ccc(-c2nnc(-c3ccccn3)nc2-c2ccc(S(=O)(=O)O)o2)o1`, the activity, negative = inhibition is 6.48% [at 11.4 µM] (inactive).

As for `Nc1c(S(=O)(=O)c2ccccc2)c2nc3ccccc3nc2n1Cc1ccco1`, the AC50 is 3.98 µM (active).

In the case of `O=C(O)[C@H]([C@H]1NCCS1)N1Cc2ccccc2C1`, the activity, negative = inhibition was -4.44% [at 11.4 µM] (inactive).

As to `CCN(Cc1cc(Cl)cc(C)c1O)Cc1c(O)ccc2ccccc12`, the activity, negative = inhibition was -15.9% [at 11.4 µM] (inactive).

With `Cn1c(=O)c(-c2ccc(Cl)cc2)nc2cncnc21`, the “activity, negative = inhibition” value is -13.1% (inactive).

These data come from PubChem BioAssay AID1851 (National Center for Advancing Translational Sciences (NCATS), 2009).
